Experimental data taken from PubChem BioAssay (Tox21).
Records with an inconclusive call do not appear. Calls of active or inactive are those of the source. Unless noted, the call rests on the fitted dose curve.

What was measured:
[1] = Nuclear factor erythroid 2-related factor 2/antioxidant responsive element (Nrf2/ARE) small molecule agonists: qHTS cell viability counter screen in human keratinocytes (AID 1919968; active means well fitted curve in the direction sought with a large enough effect in the repeat runs; an effect the other way counts as inactive or inconclusive; further: nearly all actives have a fitted effect of over 55% in size; further: potency means the concentration at half of the fitted maximal effect)
Summary of the method: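 Seed 1,500 KeratinoSens cells per well, then incubate 5 h at 37 C/5% CO2. Add compounds in DMSO and incubate 23 h. Add CellTiter-Fluor, wait 1 h and read fluorescence.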

[2] = biological target: Gonadotropin-releasing hormone receptor (Homo sapiens) (UniProt P30968); assay: Human gonadotropin-releasing hormone receptor (GnRHR) small molecule agonists, calcium flux assay in GnRHR-HEK293 cells (AID 1920063); further: nearly all actives have a fitted effect of over 35% in size
Summary of the method: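 Cells: HEK293 stably expressing human GnRHR. Steps: overnight (18 h) culture, 1 h calcium dye loading at 37 C, compound addition, kinetic fluorescence read at 480/540 nm. Each compound tested at 15 concentrations in triplicate.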

[3] = biological target: KiSS-1 receptor (Homo sapiens) (UniProt Q969F8); assay: Human kisspeptin (KISS1R) small molecule agonists, calcium flux assay in KISS1R-HEK293 cells (AID 1920064; active means well fitted curve in the direction sought with a large enough effect in the repeat runs; an effect the other way counts as inactive or inconclusive)
Summary of the method: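 Cells plated and incubated 18 h; dye added, 1 h at 37 C; compounds in DMSO pinned in; signal read at 480/540 nm every second for 3 min. Each compound tested at 15 concentrations in triplicate.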

[4] = G protein-coupled receptor (GPCR) small molecule agonists, calcium flux assay: HEK293 wild type cell line counter screen (AID 1920065)
Summary of the method: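 Counter-screen of the Tox21 10K library for non-specific calcium release: dye-loaded cells received compounds in DMSO and were monitored by kinetic fluorescence (480/540 nm, 3 min). Fifteen concentrations, run in triplicate.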

[5] = p53 small molecule agonists, cell-based qHTS assay with human liver microsomes (AID 1963577);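 further: p53 response element beta-lactamase reporter cells with liver microsomes plus NADPH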
Summary of the method: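 With metabolic activation: human liver microsomes (0.5 mg/mL final) plus NADPH (0.5 mg/mL final) added alongside compounds to p53RE-bla cells; 16 h 37 C exposure; beta-lactamase read by LiveBLAzer fluorescence.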

[6] = p53 small molecule agonists, cell-based qHTS assay with human liver microsomes: qHTS cell viability counter screen (AID 1963579); further: nearly all actives have a fitted effect of over 45% in size; further: potency means the concentration at half of the fitted maximal effect
Summary of the method: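 Metabolic activation used human liver microsomes and NADPH, both 0.5 mg/mL final, over 16 hours at 37 C on p53RE-bla cells (4,000/well). Cytotoxicity measured by CellTiter-Glo luminescence, 30 min at room temperature.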

[7] = p53 small molecule agonists, cell-based qHTS assay with rat liver microsomes: qHTS cell viability counter screen (AID 1963580); further: nearly all actives have a fitted effect of over 45% in size
Summary of the method: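 p53RE-bla HCT-116 cells were exposed 16 h at 37 C to compounds with rat liver microsomes (0.5 mg/mL) and NADPH (0.5 mg/mL). Viability was measured in the same wells as ATP content by CellTiter-Glo luminescence.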

[8] = biological target: 5-hydroxytryptamine receptor 2A (Homo sapiens) (UniProt P28223); assay: 5-hydroxytryptamine receptor 2A (HTR2A) small molecule antagonists, cell-based qHTS assay (AID 1963586); further: nearly all actives have a fitted effect of over 45% in size; further: potency means the concentration at half of the fitted maximal effect
Summary of the method: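 Antagonist-mode intracellular calcium assay: DOI (4 nM) added after 5 min compound pre-incubation at room temperature to dye-loaded HTR2A-CHO cells. Fluorescence followed for 3 min, sampled every second.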

[9] = biological target: 5-hydroxytryptamine receptor 2A (Homo sapiens) (UniProt P28223); assay: 5-hydroxytryptamine receptor 2A (HTR2A) small molecule agonists, cell-based qHTS assay (AID 1963587); further: nearly all actives have a fitted effect of over 30% in size
Summary of the method: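 CHO cells stably expressing human HTR2A, plated 18 h, loaded with calcium dye 1 h at 37 C. Agonist mode: compounds added and intracellular calcium fluorescence recorded kinetically for 2 min at 1 sec intervals.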

[10] = biological target: Muscarinic acetylcholine receptor M1 (Homo sapiens) (UniProt P11229); assay: Cholinergic receptor muscarinic 1 (CHRM1) small molecule antagonists, cell-based qHTS assay (AID 1963588); further: nearly all actives have a fitted effect of over 40% in size
Summary of the method: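 CHRM1-CHO calcium-flux assay, antagonist mode. Cells were seeded 18 h, dye-loaded 1 h at 37 C and given compound for 5 min at RT, then acetylcholine was added at 50nM. FDSS fluorescence was read 3 min; 15 concentrations, three runs.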

[11] = biological target: Muscarinic acetylcholine receptor M1 (Homo sapiens) (UniProt P11229); assay: Cholinergic receptor muscarinic 1 (CHRM1) small molecule agonists, cell-based qHTS assay (AID 1963589); further: nearly all actives have a fitted effect of over 35% in size
Summary of the method: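 Agonist-mode qHTS in CHO cells stably carrying human muscarinic M1. Intracellular calcium is tracked by fluorescence every second after compound transfer; each compound runs at 15 concentrations in three independent runs.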

[12] = cAMP Responsive Elements (CRE) small molecule agonists, cell-based qHTS assay (AID 1963590)
Summary of the method: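 Agonist mode qHTS in CRE-bla HEK 293T cells: compounds dosed from DMSO for 3 h at 37 C/5% CO2, followed by LiveBLAzer B/G FRET substrate for 2 h at room temperature.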

[13] = cAMP Responsive Elements (CRE) small molecule antagonists, cell-based qHTS assay (AID 1963591; active means well fitted inhibition curve with a large enough effect in the signal ratio in the repeat runs, not every such curve was filed as active; the % refers to the signal ratio)
Summary of the method: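 Antagonist mode: test compounds are co-incubated with the adenylyl cyclase activator NKH477 (0.25 uM final) on CRE-bla HEK293T cells for 3 h at 37 °C, followed by LiveBLAzer substrate loading.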

[14] = biological target: Beta-2 adrenergic receptor (Homo sapiens) (UniProt P07550); assay: Adrenergic beta2 receptor (ADRB2) small molecule antagonists, cell-based qHTS assay (AID 1963592); further: series mostly up to about 92 µM; nearly all actives have a fitted effect of over 50% in size
Summary of the method: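 Cells (CHO, stable ADRB2 overexpression) incubated 18-20hr at 37C; compounds added from DMSO; agonist mix (1nM isoproterenol, 100uM IBMX, 25uM Ro-20-1724) added; 0.5hr RT; d2-cAMP and anti-cAMP-cryptate added; 1hr RT; 665/615 nm read.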

[15] = biological target: Beta-2 adrenergic receptor (Homo sapiens) (UniProt P07550); assay: Adrenergic beta2 receptor (ADRB2) small molecule agonists, cell-based qHTS assay (AID 1963593);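 further: CHO cells stably overexpressing human ADRB2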
Summary of the method: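 CHO cells stably over-expressing ADRB2 were plated overnight at 37C, then dosed with compounds plus a stimulation mix containing 100uM IBMX and 25uM Ro-20-1724 for 0.5hr at room temperature. cAMP was measured by HTRF competition, 1hr.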

[16] = biological target: D(2) dopamine receptor (Homo sapiens) (UniProt P14416); assay: Dopamine D2 receptor (DRD2) small molecule agonists, cell-based qHTS assay (AID 1963594); further: nearly all actives have a fitted effect of over 35% in size
Summary of the method: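 HEK293 cells stably expressing human DRD2, pre-treated with PDE inhibitor Ro20-1724 (0.1 mM final) and compound 10 min at room temperature, then stimulated with NKH477 (200nM […]) for 30 min. cAMP read by HTRF (665/620 nm).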

[17] = biological target: D(2) dopamine receptor (Homo sapiens) (UniProt P14416); assay: Dopamine D2 receptor (DRD2) small molecule antagonists, cell-based qHTS assay (AID 1963595; active means well fitted inhibition curve with a large enough effect in the signal ratio in the repeat runs, with a control signal flat; the % refers to the signal ratio; further: potency means the concentration at half of the fitted maximal effect)
Summary of the method: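 DRD2-HEK293; 0.1 mM Ro20-1724; cpd 10 min RT; NKH477 200 nM + quinpirole 12 nM, 30 min RT; HTRF cAMP (cAMP-d2/anti-cAMP cryptate), 665/620 nm ratio after 1 h.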

[18] = p53 small molecule agonists, cell-based qHTS assay with rat liver microsomes (AID 1963578)
Summary of the method: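 Metabolic activation by rat liver microsomes and NADPH, each 0.5 mg/mL final, added right after compounds to p53RE-bla reporter cells (4,000/well, plated 5 h earlier). 16 h at 37 C, then LiveBLAzer substrate for 2 h at room temperature in the dark; fluorescence read-out.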

[19] = p53 small molecule agonists, cell-based qHTS assay (AID 1963582; active means well fitted activation curve with a large enough effect in the signal ratio in the repeat runs, not every such curve was filed as active; the % refers to the signal ratio)
Summary of the method: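 Quantitative HTS in p53RE-bla cells: after a 5 h settling period, compounds delivered in DMSO were left on cells for 16 h at 37 C, and reporter induction was measured as fluorescence following 2 h substrate loading.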

[20] = p53 small molecule agonists, cell-based qHTS assay: qHTS cell viability counter screen (AID 1963581); further: nearly all actives have a fitted effect of over 45% in size
Summary of the method: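 Cells: HCT-116 with p53 response element-driven beta-lactamase. Treatment: 16 h, 37 C, compounds in DMSO. Read: CellTiter-Glo luminescence after 30 min RT.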

Measured: Potency

Sequence of KiSS-1 receptor (Homo sapiens) (Q969F8 whole entry, looked up): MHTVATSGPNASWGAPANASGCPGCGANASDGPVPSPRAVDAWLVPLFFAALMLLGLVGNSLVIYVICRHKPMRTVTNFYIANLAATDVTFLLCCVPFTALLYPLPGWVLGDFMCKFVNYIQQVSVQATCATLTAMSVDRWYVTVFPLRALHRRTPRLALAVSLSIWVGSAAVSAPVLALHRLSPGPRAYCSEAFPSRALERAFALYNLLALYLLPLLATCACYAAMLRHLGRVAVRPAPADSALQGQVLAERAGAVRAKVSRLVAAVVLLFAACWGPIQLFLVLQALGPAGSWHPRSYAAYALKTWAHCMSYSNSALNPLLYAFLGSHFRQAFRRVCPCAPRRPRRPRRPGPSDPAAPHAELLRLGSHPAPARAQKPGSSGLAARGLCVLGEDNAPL
Sequence of Muscarinic acetylcholine receptor M1 (Homo sapiens) (P11229 whole entry, looked up): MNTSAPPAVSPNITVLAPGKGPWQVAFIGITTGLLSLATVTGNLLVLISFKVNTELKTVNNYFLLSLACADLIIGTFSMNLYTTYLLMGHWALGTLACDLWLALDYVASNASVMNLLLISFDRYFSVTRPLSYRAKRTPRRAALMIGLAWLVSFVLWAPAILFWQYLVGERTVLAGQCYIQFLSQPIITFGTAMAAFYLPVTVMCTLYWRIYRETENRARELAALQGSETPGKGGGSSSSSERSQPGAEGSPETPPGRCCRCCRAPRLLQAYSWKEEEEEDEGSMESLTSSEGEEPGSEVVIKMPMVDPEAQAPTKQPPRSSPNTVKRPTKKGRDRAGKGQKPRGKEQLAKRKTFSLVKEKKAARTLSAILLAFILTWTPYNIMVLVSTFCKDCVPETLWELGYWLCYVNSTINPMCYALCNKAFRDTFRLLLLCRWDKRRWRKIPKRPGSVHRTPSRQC
Sequence of Beta-2 adrenergic receptor (Homo sapiens) (P07550 whole entry, looked up): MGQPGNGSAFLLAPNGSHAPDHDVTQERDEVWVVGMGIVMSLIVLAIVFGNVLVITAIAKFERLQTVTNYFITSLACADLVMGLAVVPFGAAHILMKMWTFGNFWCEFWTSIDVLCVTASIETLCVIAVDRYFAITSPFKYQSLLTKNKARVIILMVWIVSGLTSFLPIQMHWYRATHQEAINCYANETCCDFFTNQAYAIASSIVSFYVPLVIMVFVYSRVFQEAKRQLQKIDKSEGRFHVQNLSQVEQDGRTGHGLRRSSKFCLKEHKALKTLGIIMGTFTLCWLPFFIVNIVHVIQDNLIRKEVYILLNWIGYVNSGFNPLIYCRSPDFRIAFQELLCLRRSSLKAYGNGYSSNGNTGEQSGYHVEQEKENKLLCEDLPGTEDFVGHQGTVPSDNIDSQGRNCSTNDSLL
Sequence of D(2) dopamine receptor (Homo sapiens) (P14416 whole entry, looked up): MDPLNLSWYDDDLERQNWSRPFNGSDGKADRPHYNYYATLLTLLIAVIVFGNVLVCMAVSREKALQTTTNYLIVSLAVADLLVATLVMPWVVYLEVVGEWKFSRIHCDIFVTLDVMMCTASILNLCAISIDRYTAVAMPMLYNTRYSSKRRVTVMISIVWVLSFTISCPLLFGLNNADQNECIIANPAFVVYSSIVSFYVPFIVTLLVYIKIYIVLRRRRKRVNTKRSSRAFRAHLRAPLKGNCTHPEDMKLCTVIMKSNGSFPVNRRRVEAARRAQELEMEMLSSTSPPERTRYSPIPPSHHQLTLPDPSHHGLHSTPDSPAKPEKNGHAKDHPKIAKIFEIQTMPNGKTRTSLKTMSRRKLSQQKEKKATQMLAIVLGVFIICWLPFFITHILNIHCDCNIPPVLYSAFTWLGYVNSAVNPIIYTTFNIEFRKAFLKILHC
Sequence of Gonadotropin-releasing hormone receptor (Homo sapiens) (P30968 whole entry, looked up): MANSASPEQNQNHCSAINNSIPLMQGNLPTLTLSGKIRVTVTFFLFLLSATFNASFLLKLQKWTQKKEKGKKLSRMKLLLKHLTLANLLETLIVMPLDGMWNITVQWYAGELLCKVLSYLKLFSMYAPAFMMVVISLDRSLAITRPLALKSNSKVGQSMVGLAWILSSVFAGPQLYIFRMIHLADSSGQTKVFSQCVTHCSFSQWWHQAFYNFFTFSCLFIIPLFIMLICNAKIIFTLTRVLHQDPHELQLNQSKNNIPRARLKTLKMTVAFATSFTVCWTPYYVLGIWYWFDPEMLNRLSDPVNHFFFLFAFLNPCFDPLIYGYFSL
Sequence of 5-hydroxytryptamine receptor 2A (Homo sapiens) (P28223 whole entry, looked up): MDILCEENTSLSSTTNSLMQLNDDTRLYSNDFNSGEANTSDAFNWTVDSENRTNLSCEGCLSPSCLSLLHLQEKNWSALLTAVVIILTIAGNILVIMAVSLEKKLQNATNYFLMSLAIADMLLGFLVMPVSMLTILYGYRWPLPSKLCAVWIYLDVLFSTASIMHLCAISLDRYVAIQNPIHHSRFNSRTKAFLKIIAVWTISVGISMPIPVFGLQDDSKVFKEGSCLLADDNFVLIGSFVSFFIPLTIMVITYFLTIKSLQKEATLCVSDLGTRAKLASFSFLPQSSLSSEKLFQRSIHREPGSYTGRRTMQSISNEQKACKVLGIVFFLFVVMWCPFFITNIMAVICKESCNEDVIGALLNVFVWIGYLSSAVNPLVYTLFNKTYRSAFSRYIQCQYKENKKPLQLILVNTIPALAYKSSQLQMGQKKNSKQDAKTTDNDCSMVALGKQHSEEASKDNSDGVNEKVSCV

CC1=CC[C@H](C(C)C)C=C1
not listed: [18] | [19] | [20]
inactive: all other assays above

c1ccc2c(CC3=NCCN3)cccc2c1
not listed: [8] | [20]
inactive: all other assays above

c1ccc(COCc2ccccc2)cc1
not listed: [7] | [10] | [15]
inactive: all other assays above

CN1[C@@H]2CC[C@H]1CC(OC(=O)C(O)c1ccccc1)C2 (some centres not stated)
not listed: [6] | [8] | [9] | [10] | [11] | [15] | [19]
inactive: all other assays above

CCCC1CCC(=O)O1 (configuration not stated)
not listed: [13] | [16] | [17] | [19] | [20]
inactive: all other assays above

SCCCCCCCCS
not listed: [6] | [10] | [13]
inactive: all other assays above

CCN(CC)C(=O)N1CCN(C)CC1
not listed: [6]
inactive: all other assays above

Nc1ccc(S(=O)(=O)NCc2ccccc2)cc1
not listed: [8] | [17] | [18] | [19]
inactive: all other assays above

CCC(C)N(C)C(=O)c1cc2ccccc2c(-c2ccccc2Cl)n1 (configuration not stated)
not listed: [9] | [10] | [13] | [15] | [18]
inactive: all other assays above

COc1ccccc1N1CCN(CCCCNC(=O)c2ccc(-c3ccc(C(C)=O)cc3)cc2)CC1
active: [8] 326 nM | [17] 750 nM
not listed: [9] | [10] | [13] | [14] | [15] | [20]
inactive: all other assays above

CNc1ccc(O)cc1
active: [1] 54.4 µM | [6] 25.7 µM
inactive: [2] | [3] | [4] | [5] | [18] | [7] | [9] | [11]

O=C(CCBr)N1CCN(C(=O)CCBr)CC1
not listed: [15] | [18]
inactive: all other assays above

CCCCCCCCCCCCCCCCOP(=O)([O-])OCC[N+](C)(C)C
not listed: [6] | [9] | [10]
inactive: all other assays above

Oc1c(Br)cc(Br)c2cccnc12
active: [1] 2.66 µM
not listed: [12] | [15] | [20]
inactive: all other assays above

CCN(CC)CC(=O)Nc1c(C)cccc1C(=O)OC
not listed: [6] | [14] | [16] | [20]
inactive: all other assays above

COc1cc(NS(=O)(=O)c2ccc(N)cc2)nc(OC)n1
not listed: [6] | [8] | [9] | [10] | [11] | [15] | [20]
inactive: all other assays above
